SKOV3 invasion = blocks SKOV3ip1 adhesion and invasion in omental model. SKOV3ip1-GFP adhesion/invasion on 3D omental model, fluorescence. 46,000 compounds, 0.1% hits. AID 1963576. Potency, µM (doses to about 45.8 µM), inactives show top-dose activity change, negative = inhibition, hits mostly inhibitors;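 further: potency means the concentration at half of the fitted maximal effect; plate controls were DMSO wells for no effect and tomatine positive control wells for full effect; nearly all actives have a fitted effect of over 65% in size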
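qHTS, 4-pt dose (0.36-46 umol/L); SKOV3ip1-GFP, 1,200 cells/well, no FBS; primary omental fibroblast/mesothelial co-culture 48 h pre-grown; 2 h RT + 16 h 37 C; PBS wash, 4% PFA; GFP count 488/509 nm.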
pS6 MEF inh = mTORC1 pathway inhibition measured by phospho-rpS6 | Tsc2-/- p53-/- MEF, phospho-rpS6 immunofluorescence/PI, 24 h | Potency, µM (doses to about 38.3 µM), for inactives: at the highest dose activity change, negative = inhibition, most hits filed as inhibitors | 44,000 compounds, 0.78% hits | AID 493208;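 further: potency means the concentration at half of the fitted maximal effect; plate controls were DMSO for no effect and rapamycin for full effect; nearly all actives have a fitted effect of over 50% in size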
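Tsc2-/-, p53-/- mouse embryonic fibroblasts (empty-vector line) exposed to compound 24 hrs at 37 C, fixed, immunostained for phospho-rpS6 and counterstained with propidium iodide. Acumen laser scanning gives % positive cells from Alexa 488/PI ratio, thresholded using 7.5 nM rapamycin; PI count gives viability.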
S16 F2sN tox = toxic to S16 Pmp22-F2sN Schwann cells; S16 Pmp22-F2sN Schwann cells viability, CellTiter-Glo, 24 h; AID 1508642; 43,000 compounds, 0.48% hits; Potency, µM (doses to about 57.5 µM), without a hit: at the highest dose activity change, negative = cytotoxicity, usual class: cytotoxic; further: potency means the concentration at half of the fitted maximal effect; on the % scale 0 is the no-effect control and ±100 the full control effect; nearly all actives have a fitted effect of over 65% in size
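S16 Schwann cells carrying the Pmp22-F2sN reporter, seeded in 1536-well format, were exposed to library compounds for 24 h at 37C. Viability was read as CellTiter-Glo luminescence after 15 min at room temperature.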
HTT-AS act = activates huntingtin-antisense promoter activity | HEK293 HTT-AS promoter firefly luciferase reporter, 24 h; response scale: percent change from vehicle, -100% = no light | Potency, µM (doses to about 57.5 µM), for inactives: top-dose activity change, positive = activation, most hits filed as activators | 48,000 compounds, 0.24% hits | AID 1508624; further: potency means the concentration at half of the fitted maximal effect; nearly all actives have a fitted effect of over 55% in size
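HEK293 luciferase promoter-reporter cells (2,500/well) plated 24 h, then compounds added at up to 57.5 uM final for 24 h at 37 °C. Firefly luminescence by Dual-Glo, normalized to vehicle (0%) and zero RLU (-100%).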
PMP22 txn = PMP22 gene transcription modulation; Potency, µM (series often up to 57.5 µM), for inactives: at the highest dose activity change, negative = inhibition, hits mostly inhibitors; S16 Pmp22-F2sN Schwann cells (luciferase reporters placed in the Pmp22 gene), FLuc/NLuc coincidence luminescence, 24 h; 43,000 compounds, 2% hits; active means clear falling dose curves in both reporters; inconclusive means both reporters move, but less clearly or upward; inactive means either reporter flat; the % is the NLuc reporter signal; further: potency means the concentration at half of the fitted maximal effect; on the % scale 0 is the no-effect control and ±100 the full control effect
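qHTS, 1536-well. Cells seeded, compounds added by pin tool, 24 h 37C. Nano-Glo reagent 1 (lysis/FLuc), 10 min RT, read; Stop&Glo, 10 min RT, read NLuc.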
HTT promoter inh = inhibitors of huntingtin promoter activity | AID 1508623 | 48,000 compounds, 0.93% hits | HEK293 HTT promoter firefly luciferase reporter, 24 h | Potency, µM (doses to about 57.5 µM), inactives show top-dose activity change, negative = inhibition, hits mostly inhibitors; further: potency means the concentration at half of the fitted maximal effect; nearly all actives have a fitted effect of over 50% in size
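HEK293 luciferase promoter-reporter cells (2,500/well) plated 24 h, then compounds added at up to 57.5 uM final for 24 h at 37 °C. Firefly luminescence by Dual-Glo, normalized to vehicle (0%) and zero RLU (-100%).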
NLuc saturating = NanoLuc enzyme inhibition artifact for PMP22 screen. Secreted NLuc enzyme (filtered S16 cell medium), Nano-Glo luminescence. 690 compounds, 4% hits. AID 1508638. Potency, µM (top dose mostly 57.5 µM), for inactives: at the highest dose activity change, negative = inhibition, usual class: inhibitors. shares compounds with PMP22 txn; further: potency means the concentration at half of the fitted maximal effect; on the % scale 0 is the no-effect control and ±100 the full control effect
NLuc Km counter = counter-screen for PMP22 expression modulators: NanoLuc inhibition at Km. 690 compounds, 5% hits. Potency, µM (titrated, usually from 57.5 µM), inactives show at the top dose activity change, negative = inhibition, usual class: inhibitors. secreted NLuc enzyme, coelenterazine luminescence, Km conditions. shares compounds with PMP22 txn; further: potency means the concentration at half of the fitted maximal effect; on the % scale 0 is the no-effect control and ±100 the full control effect
FLuc ctr PMP22 = firefly luciferase enzyme inhibition artifact for PMP22 screen. shares compounds with PMP22 txn. purified P. pyralis FLuc, luminescence, 10 min. Potency, µM (top dose mostly 57.5 µM), for inactives: at the top dose activity, negative = inhibition, usual class: inhibitors. 690 tested, under 10 active. AID 1508640; further: % of control where 0% means no effect
Target sequence (P08659 whole entry, looked up): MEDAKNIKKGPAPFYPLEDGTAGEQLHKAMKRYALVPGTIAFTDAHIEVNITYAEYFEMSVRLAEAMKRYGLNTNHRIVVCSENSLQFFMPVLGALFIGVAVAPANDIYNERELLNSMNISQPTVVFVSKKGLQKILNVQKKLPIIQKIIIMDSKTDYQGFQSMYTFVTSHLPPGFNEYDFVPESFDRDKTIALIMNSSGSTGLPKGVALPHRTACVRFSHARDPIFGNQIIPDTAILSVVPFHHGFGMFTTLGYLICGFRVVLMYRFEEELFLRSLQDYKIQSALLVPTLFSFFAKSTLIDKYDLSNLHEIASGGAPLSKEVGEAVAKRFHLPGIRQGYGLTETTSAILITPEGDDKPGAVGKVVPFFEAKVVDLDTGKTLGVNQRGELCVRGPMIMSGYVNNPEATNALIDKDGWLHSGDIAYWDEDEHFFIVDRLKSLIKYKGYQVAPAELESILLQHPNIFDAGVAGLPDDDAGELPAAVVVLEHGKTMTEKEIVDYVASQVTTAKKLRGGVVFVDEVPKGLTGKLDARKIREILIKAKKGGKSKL
S16 viab conf = S16 Schwann cell cytotoxicity, confirmatory | shares compounds with PMP22 txn | S16 Schwann cells viability, CellTiter-Glo ATP luminescence, 24 h | Potency, µM (doses to about 57.5 µM), without a hit: top-dose activity change, negative = viability loss, actives largely listed as cytotoxic | 690 compounds, 7% hits | AID 1508641; further: potency means the concentration at half of the fitted maximal effect; on the % scale 0 is the no-effect control and ±100 the full control effect
PMP22 txn cnf = confirmation of modulators of PMP22 gene transcription in S16 cells; AID 1508646; 690 compounds, 22% hits; S16 Schwann cells Pmp22-F2sN, dual luciferase, 24 h; Potency, µM (titrated, usually from 57.5 µM), for the others: at the top dose activity change, negative = inhibition, hits mostly inhibitors; shares compounds with PMP22 txn; active means clear falling dose curves in both reporters; inconclusive means both reporters move, but less clearly or upward; inactive means either reporter flat; the % is the FLuc reporter signal; further: potency means the concentration at half of the fitted maximal effect
Starred values were filed as active, the others as inactive; i = inactive; ? = inconclusive; nt = not tested or not shown; [ ] = another dose, or the depositor's remark. Most compounds without a hit are left out; they make up all but 3.6% or so of the library. Unless noted, the call rests on the fitted dose curve; in most records, active means well fitted curve in the direction sought with a large enough effect; inconclusive means small, poorly fitted or top-dose-only effect, or another doubt; inactive means no such curve, though single readings can be large; an effect the other way counts as inactive or inconclusive.

SMILES | SKOV3 invasion | pS6 MEF inh | S16 F2sN tox | HTT-AS act | PMP22 txn | HTT promoter inh | NLuc saturating | NLuc Km counter | FLuc ctr PMP22 | S16 viab conf | PMP22 txn cnf
O=C(CCS(=O)(=O)c1nc(-c2ccc3c(c2)OCO3)cc(C(F)(F)F)n1)Nc1ccc(F)c(Cl)c1 | ? | -4% | ? | -76% | 13µM* | ? | -15% | ? | -7% | -16% | ?
CN(C)Cc1c(C(=O)NCCOc2ccc(C(=O)NO)cc2)oc2ccccc12 | -11% | nt | nt | ? | nt | 278% | nt | nt | nt | nt | nt
Cc1ccc(CCNC(=O)c2ccc3nc(N4CCC(C)CC4)sc3c2)cc1 | i | 2% | 20% | -73% | 0% | 0.35µM* | nt | nt | nt | nt | nt
Cc1c(C(=O)Nc2ccccc2Cl)oc2ccc(S(=O)(=O)N3CCCCCC3)cc12 | 6% | 5% | 0% | 0% | -16% | -16% | nt | nt | nt | nt | nt
CC(C)(O)c1cc2nc(-c3cnc(N)nc3)nc(N3CCOCC3)c2s1 | 1% | nt | nt | -51% | nt | ? | nt | nt | nt | nt | nt
CCC(C)NC(=O)c1ccc(-n2c(-c3ccccc3)cc3c2CCCC3)cc1 (configuration not stated) | i | 0% | 4% | 18% | ? | 9% | nt | nt | nt | nt | nt
CCOc1ccc(NC(=O)CSc2nc(-c3cccs3)cc(C(F)(F)F)c2C#N)cc1 | 4% | 2% | 6% | -5% | -12% | -4% | nt | nt | nt | nt | nt
CCCc1nn2c(=O)cc(COC(=O)c3cccc(NC(=O)CCc4ccccc4)c3)nc2s1 | -2% | 7% | 0% | 8% | -30% | 1% | nt | nt | nt | nt | nt
COc1cc(OC)cc(C(=O)Nc2ccc3nc4c(c(Nc5ccc(OC)c(OC)c5)c3c2)CCCC4)c1 | ? | 0% | ? | -63% | ? | ? | nt | nt | nt | nt | nt
CCOCCCn1c(=N)c(C(=O)NC(C)c2ccccc2)cc2c(=O)n3cccc(C)c3nc21 (configuration not stated) | 25% | ? | ? | -30% | 15µM* | -26% | -13% | 8% | -1% | -2% | ?
Cc1ccc(Cl)cc1Nc1nn2c(=O)c3ccc(C(=O)Nc4ccc(F)cc4)cc3nc2s1 | -8% | 0% | 2% | 0% | 15% | -1% | nt | nt | nt | nt | nt
Cc1ccc([C@@H]2O[C@H](CO)[C@@H](O)[C@H](O)[C@@H]2O)cc1Cc1ccc(-c2ccc(F)cc2)s1 | 6% | nt | nt | -24% | nt | -15% | nt | nt | nt | nt | nt
Cc1ccc(Cn2c(C)c3cnn(CC(=O)N4CCN(c5cc(C)ccc5C)CC4)c(=O)c3c2C)cc1 | i | -5% | -16% | -51% | 12µM* | ? | -6% | 15% | 8% | -13% | -15%
O=C(CSc1ncc2c(n1)-c1ccccc1N(Cc1ccc(F)cc1)S2(=O)=O)NCCc1ccccc1 | 2% | 3% | 4% | 8% | 18µM* | -8% | -1% | 2% | 7% | ? | ?
COc1ccc(-n2c(SCC(=O)NCc3ccc(Cl)cc3)nc3ccsc3c2=O)cc1 | i | -6% | -2% | -26% | 16µM* | -20% | -8% | 4% | -3% | 7% | -28%
COC(=O)c1c(C)oc2ccc(N(C(=O)c3ccncc3)S(=O)(=O)c3c(C)cc(C)cc3C)cc12 | -4% | -16% | -12% | -38% | 3.8µM* | ? | -8% | 6% | 11% | -7% | ?
O=C(CCn1cnnn1)Nc1cc(C(F)(F)F)cc(C(F)(F)F)c1 | i | -5% | -5% | -36% | 3.9µM* | -27% | -10% | 3% | -10% | 1% | ?
O=C(NCCc1ccccc1Cl)C1CCN(c2nc3ccccc3nc2C(F)(F)F)CC1 | -30% | 0% | ? | -11% | 9.5µM* | -10% | -1% | 9% | 4% | 21% | -26%
NC(=O)c1cccc2cn(-c3ccc([C@@H]4CCCNC4)cc3)nc12 | -9% | nt | nt | -1% | nt | 12% | nt | nt | nt | nt | nt
CCCNC(=O)c1ccc(-n2c(-c3ccccc3)cc3c2CCCCC3)cc1 | ? | -18% | 0% | -1% | ? | 12% | nt | nt | nt | nt | nt
COC(=O)Nc1ccc(-c2nc(N3CCOCC3)c3cnn(C4CCN(Cc5cccnc5)CC4)c3n2)cc1 | ? | nt | nt | -29% | nt | ? | nt | nt | nt | nt | nt
COc1ccc(C(C)=O)cc1CSc1nc(Nc2ccc(F)c(F)c2)c2ccccc2n1 | 0% | -1% | -17% | -40% | 18µM* | -25% | ? | ? | -1% | 0% | ?
CCOC(=O)c1c(NC(=O)COc2cccc(C)c2C)sc(C(C)=O)c1C | i | 13% | 7% | 17%[11.5 µM] | 1% | -5% | nt | nt | nt | nt | nt
COc1cccc2cc(C(=O)NCCc3c(C)[nH]c4ccc(F)cc34)c(=O)oc12 | i | -2% | 10% | 5% | -30% | 8% | nt | nt | nt | nt | nt

Screening results: PubChem, National Center for Advancing Translational Sciences (NCATS)
